{"source": "PubChem BioAssay", "note": "“And” between values parts separate entries of the source, which are not always exact repeats. Identical values can stand only once. The source made the active and inactive calls.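 Rule for the calls: active = compounds killing one labelled cell type while sparing the other, by normalised counts and ratio limits, not self-fluorescent; inactive = the rest.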", "data": [{"experiment": "EMT-state selective cytotoxicity in co-culture – imaging, PC-3E GFP, TEM4-18 mCherry, primary screen (AID 1345086);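 note: cells exposed to compound for 72 h before imaging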;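 for red/green cell ratio (normalised): normalised mesenchymal count divided by normalised epithelial count so high means epithelial killing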", "conditions": "PC-3E GFP / TEM4-18 mCherry co-culture, imaging cell counts; at 1 µM; actives lie on both sides; counts scaled to control wells, 1 = unselective", "values": [{"smiles": "C[C@]12CCC3c4ccc(O)cc4C[C@@H](CCCCCCCCCS(=O)CCCC(F)(F)C(F)(F)F)C3C1CC[C@@H]2O", "note": "(stereo not given in full)", "red/green cell ratio (normalised)": "1.23 (inactive)"}, {"smiles": "C[C@@H]1Cc2cccc(O)c2C(=O)O1", "red/green cell ratio (normalised)": "1.03 (inactive)"}, {"smiles": "COC(=O)C[C@@H]1C2(C)C(=O)[C@@H](CC3=C4CC(=O)O[C@@H](c5ccoc5)[C@]4(C)CCC32)[C@H](OC(C)=O)C1(C)C", "note": "(stereo not given in full)", "red/green cell ratio (normalised)": "1.06 (inactive)"}, {"smiles": "COc1ccc2c(c1)CCC1C2CC[C@@]2(C)C1CC[C@@H]2O", "note": "(stereo not given in full)", "red/green cell ratio (normalised)": "0.78 (inactive)"}, {"smiles": "CCC(/C=C/[C@@H](C)[C@H]1CCC2C3CC=C4C[C@@H](O)CC[C@]4(C)C3CC[C@@]21C)C(C)C", "note": "(stereo not given in full)", "red/green cell ratio (normalised)": "1.07 (inactive)"}, {"smiles": "CC1(C)C[C@H]2[C@@]1(O)[C@@H](O)C[C@]1(C)[C@H](O)C=C[C@]21CO", "red/green cell ratio (normalised)": "0.9 (inactive)"}, {"smiles": "COc1cc2c(cc1OC)Cc1cc(OC)c(OC)cc1Cc1cc(OC)c(OC)cc1C2", "red/green cell ratio (normalised)": "1.03 (inactive)"}, {"smiles": "COC(=O)CC1C(C)(C)C(OC(C)=O)[C@@H]2[C@@H](OC(C)=O)[C@]34O[C@@]2(O)C1(C)C3CC[C@]1(C)C4=CC(=O)O[C@H]1c1ccoc1", "note": "(stereo not given in full)", "red/green cell ratio (normalised)": "1.07 (inactive)"}, {"smiles": "CN[C@H]1[C@@H](O[C@@H]2[C@@H](O[C@@H]3[C@@H](O)[C@H](O)[C@@H](N=C(N)N)[C@H](O)[C@H]3N=C(N)N)O[C@H](C)[C@@]2(O)CO)O[C@H](CO)[C@@H](O)[C@@H]1O", "red/green cell ratio (normalised)": "0.84 (inactive)"}]}, {"experiment": "EMT-state selective cytotoxicity in co-culture – imaging, PC-3E GFP, TEM4-18 mCherry, primary screen (AID 1345086)", "conditions": "PC-3E GFP / TEM4-18 mCherry co-culture, imaging cell counts; measured here: epithelial PC-3E GFP cell survival; at 1 µM", "values": [{"smiles": "CC(C)=CCC/C(C)=C\\CC1=C(C)C(=O)c2ccccc2C1=O", "normalised cell number": 1.11}, {"smiles": "C[C@]12CCC3c4ccc(OC(=O)c5ccccc5)cc4CCC3C1CC[C@@H]2O", "note": "(stereo not given in full)", "normalised cell number": 1}, {"smiles": "CO/C(C)=C1/C(=O)C(CO)OC1O", "note": "(stereo not given)", "normalised cell number": 0.93}, {"smiles": "CC(=O)O[C@H]1CCC2(C)C3=C(CCC2C1(C)C)[C@@]1(C)CC[C@@H](C(C)CCC=C(C)C)[C@]1(C)CC3", "note": "(stereo not given in full)", "normalised cell number": 0.67}, {"smiles": "CC1CN(c2c(F)c(N)c3c(=O)c(C(=O)O)cn(C4CC4)c3c2F)C[C@H](C)N1", "note": "(stereo not given in full)", "normalised cell number": 1.03}, {"smiles": "Cc1ccc(S[C@H]2OC(COCc3ccccc3)C(OC(=O)CCC(=O)O)[C@@H]3OC(=O)N[C@H]23)cc1", "note": "(stereo not given in full)", "normalised cell number": 1.11}, {"smiles": "CC(=O)OCC1O[C@@H](OC(C)=O)C(NC(=O)OCc2ccccc2)[C@@H](OC(C)=O)C1OC(C)=O", "note": "(stereo not given in full)", "normalised cell number": 1.16}, {"smiles": "COC(=O)C12C(C(C)=O)OC(CC(O)C1O)C2C", "note": "(stereo not given)", "normalised cell number": 1.04}, {"smiles": "COc1cc(C(=O)O)cc(OC)c1O", "normalised cell number": 1}, {"smiles": "COC(=O)C[C@H]1C2(C)CC34OC5(C)O[C@]6(C7/C(=C(/OC)C(C)C)C(=O)O[C@@H](c8ccoc8)[C@]7(C)C(OC(=O)C(C)C)[C@@H](OC)[C@]6(O5)C13C)[C@H](OC)[C@@]4(OC)C2OC(C)=O", "note": "(stereo not given in full)", "normalised cell number": 1.04}, {"smiles": "CC(C)[C@H]1COC(=O)N1C(=O)CC(C)N1C(=S)OC[C@H]1c1ccccc1", "note": "(stereo not given in full)", "normalised cell number": 1.07}, {"smiles": "O=C(O)c1cc(O)c2c(c1)[C@@H]([C@@H]1c3cc(C(=O)O)cc(O)c3C(=O)c3c(O[C@H]4O[C@H](CO)[C@@H](O)[C@H](O)[C@H]4O)cccc31)c1cccc(O[C@H]3O[C@H](CO)[C@@H](O)[C@H](O)[C@H]3O)c1C2=O", "normalised cell number": 1.02}, {"smiles": "O=C(NCC1O[C@@H](OC2C(NC(=O)OCc3ccccc3)C[C@@H](NC(=O)OCc3ccccc3)[C@H](OC3OC(COS(=O)(=O)O)[C@@H](OS(=O)(=O)O)[C@H](NC(=O)OCc4ccccc4)[C@H]3OS(=O)(=O)O)[C@H]2OS(=O)(=O)O)[C@H](OS(=O)(=O)O)[C@@H](OS(=O)(=O)O)C1OS(=O)(=O)O)OCc1ccccc1", "note": "(stereo not given in full)", "normalised cell number": 0.88}, {"smiles": "CCC1OC(=O)[C@H](C)C(=O)[C@H](C)[C@@H](OC2O[C@H](C)C[C@H](N(C)C)[C@H]2O)[C@](C)(OC)C[C@@H](C)C(=O)[C@H](C)[C@H]2N(CCCCn3cnc(-c4cccnc4)c3)C(=O)O[C@@]12C", "note": "(stereo not given in full)", "normalised cell number": 1.06}, {"smiles": "C=C1CC[C@@]2(C)[C@H](C)CC[C@H](O)[C@@]2(CCC=C(C)C)[C@@H]1Cc1c[nH]c2ccccc12", "normalised cell number": 0.88}, {"smiles": "COc1c(F)c(F)cc(C(=O)O)c1F", "normalised cell number": "0.89 and 0.98"}, {"smiles": "CC(C)c1c(O)ccc2c1CCC1C(C)(C)CCC[C@]21C", "note": "(stereo not given in full)", "normalised cell number": 1.08}, {"smiles": "Cc1cc(O)c2c(c1)Cc1cccc(O)c1C2=O", "normalised cell number": 1.28}, {"smiles": "O=C1OCC[C@H]1Oc1ccc(Oc2cnc3ccc(Cl)cc3n2)cc1", "normalised cell number": 1.08}, {"smiles": "CCC(CCC(C)[C@H]1CCC2C3CC=C4C[C@@H](O)CC[C@]4(C)C3CC[C@@]21C)C(C)C", "note": "(stereo not given in full)", "normalised cell number": 1.04}, {"smiles": "COC(=O)[C@@H]1C(O)CC[C@H]2CN3CCc4c([nH]c5ccccc45)[C@@H]3C[C@@H]21", "note": "(stereo not given in full)", "normalised cell number": 0.88}]}]}
